A selection: hits, their analogues and other compounds. The true share with any hit is near 3.6%.
Epigenetic derep = Quantitative High-Throughput Screen for Regulators of Epigenetic Control; murine LDR cells, GFP reporter derepression, 30 h; Potency, µM (series often up to 53.9 µM), most hits filed as activators; 280,000 compounds, 0.2% hits; AID 1865, 2009; also: nearly all actives have a fitted effect of over 60% in size
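In this reporter-derepression format, murine cells bearing a silenced integrated CMV-GFP locus incubate with test compound (30 h, 37 C), then are washed and imaged; fluorescent objects of 20–120 um count as induced cells.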
KAT2A inh = qHTS Assay for Inhibitors of GCN5L2 | Histone acetyltransferase KAT2A (Homo sapiens), Q92830 | GCN5L2 HAT assay, ThioGlo1 CoA-SH fluorescence | Potency, µM (titrated, usually from 58.9 µM), actives largely listed as inhibitors | 390,000 compounds, 0.21% hits | AID 504327, 2011
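GCN5L2 (20nM final) in 50mM HEPES, 0.1mM EDTA pH 7.5, 0.01% Tween-20 was preincubated 15 min at room temperature with compound, then given ThioGlo1 (50uM), H3(1-25) peptide (75uM) and acetyl-CoA (70uM); CoA-thiol fluorescence (Ex340/Em540) was read at 0 and 20 min.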
KDM4E inh = qHTS Assay for Inhibitors of Human Jumonji Domain Containing 2E (JMJD2E). JMJD2E catalytic domain, FDH-coupled NADH fluorescence (FDH is formaldehyde dehydrogenase). Potency, µM (doses to about 57.1 µM), usual class: inhibitors. 230,000 compounds, 1.6% hits. AID 2147, 2009; active = well fitted inhibition curve with a large enough effect, not every such curve was filed as active; inconclusive = small, poorly fitted or top-dose-only effect, or another doubt; inactive = no such curve, though single readings can be large or run the other way; also: nearly all actives have a fitted effect of over 50% in size
Target sequence (B2RXH2 1-337 limits assumed): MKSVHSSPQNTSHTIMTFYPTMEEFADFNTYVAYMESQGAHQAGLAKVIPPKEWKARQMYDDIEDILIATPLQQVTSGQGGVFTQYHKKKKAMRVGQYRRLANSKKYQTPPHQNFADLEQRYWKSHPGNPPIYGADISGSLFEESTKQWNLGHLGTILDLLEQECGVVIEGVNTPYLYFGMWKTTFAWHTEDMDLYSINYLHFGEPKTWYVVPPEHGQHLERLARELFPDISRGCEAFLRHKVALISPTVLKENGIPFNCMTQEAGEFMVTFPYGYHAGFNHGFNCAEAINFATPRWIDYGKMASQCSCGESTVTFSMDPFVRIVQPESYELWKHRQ
IMPase Li cell = qHTS Assay for Identifying the Cell-Membrane Permeable IMPase Inhibitors: Potentiation with Lithium. 210,000 compounds, 0.35% hits. Potency, µM (doses to about 59.4 µM), actives largely listed as inhibitors. CHO-M1 cells, IP1 TR-FRET (IP-One), carbachol + lithium;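 also: IP1 builds up when IMPase is blocked and the TR-FRET signal falls; nearly all actives have a fitted effect of over 50% in size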
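Steps: plate 2000 CHO-M1 cells per well and culture 16–30 h; add compound and lithium; incubate 30 min, 37C; add d2-IP1 tracer and Eu cryptate anti-IP1 antibody in lysis buffer; read after 10 min at room temperature.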
NPSR antagonist = qHTS Assay for Antagonists of the Neuropeptide S Receptor: cAMP Signal Transduction. Q6W5P4. CHO-NPSR cells, cAMP TR-FRET, antagonist mode. Potency, µM (top dose mostly 38.3 µM), most hits filed as inhibitors. 220,000 compounds, 1% hits. AID 1461, 2008; also: nearly all actives have a fitted effect of over 50% in size
Target sequence (Q6W5P4 whole entry, looked up): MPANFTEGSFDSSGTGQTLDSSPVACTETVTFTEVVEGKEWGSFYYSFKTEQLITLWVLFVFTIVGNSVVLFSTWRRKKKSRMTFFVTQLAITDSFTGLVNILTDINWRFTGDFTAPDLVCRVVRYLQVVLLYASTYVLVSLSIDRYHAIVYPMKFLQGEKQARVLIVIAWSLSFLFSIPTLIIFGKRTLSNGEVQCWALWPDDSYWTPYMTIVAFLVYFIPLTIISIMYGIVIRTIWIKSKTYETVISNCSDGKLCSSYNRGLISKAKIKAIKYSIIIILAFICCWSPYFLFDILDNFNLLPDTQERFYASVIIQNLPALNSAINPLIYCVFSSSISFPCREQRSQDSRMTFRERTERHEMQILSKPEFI
Sfp inh = qHTS Assay for Inhibitors of Bacillus subtilis Sfp phosphopantetheinyl transferase (PPTase) | Biochemical Sfp PPTase activity, qHTS | AID 1490, 2009 | 4'-phosphopantetheinyl transferase ffp (Bacillus subtilis), Q9F4F7 | Potency, µM, actives largely listed as inhibitors | 310,000 compounds, 3.5% hits;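 also: the enzyme is Sfp with the accession as filed and its product quenches rhodamine fluorescence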
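After 15 min at room temperature with compound, 15 nM Sfp received 5 uM rhodamine-CoA plus 12.5 uM BHQ-2-ybbR (50 mM Hepes pH 7.6, 10 mM MgCl2). Rate came from the fluorescence difference over 30 min, ex 525/em 598 nm.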
Hits are given with their value; n = inactive; u = inconclusive; x = not tested or not shown; [ ] = dose if it differs, or a comment. Unless noted, calls follow the shape of the dose curve; as a rule, active = well fitted curve in the direction sought with a large enough effect; inconclusive = small, poorly fitted or top-dose-only effect, or another doubt; inactive = no such curve, though single readings can be large; an effect the other way counts as inactive or inconclusive.

SMILES | Epigenetic derep | KAT2A inh | KDM4E inh | IMPase Li cell | NPSR antagonist | Sfp inh
Cc1cc(-c2nnc3sc(-c4ccc(Cl)cc4Cl)nn23)n[nH]1 | n | n | n | 10µM | u | n
Cc1ccc(C(=O)O)cc1NC(=S)NC(=O)c1ccc(COc2ccccc2)cc1 | x | u | x | x | x | 50µM
CCCOC(=O)c1c(NC(=O)C2C3C=CC(C3)C2C(=O)O)sc2c1CCC(C)C2 (stereo unspecified) | n | n | n | n | n | 40µM
COc1ccc(CCN2C(=O)C(O)=C(C(=O)c3ccco3)C2c2cccs2)cc1OC (stereo unspecified) | n | n | n | 6.3µM | n | n
CCC/C=C/C1C(=O)C2OC2C2(OCC(CC)(CC)CO2)C1CO (stereo unspecified) | u | x | x | x | x | n
COC(=O)c1ccccc1S(=O)(=O)N(Cc1ccco1)Cc1cc2cc(OC)ccc2[nH]c1=O | n | n | u | n | n | 22µM
Cc1cccc(C)c1NC(=O)CSCC(=O)c1ccc(O)c(O)c1 | n | n | 28.2µM | n | n | u
COc1ccc(C2=Nn3c(nnc3-c3ccc(OC)c(OC)c3)SC2)c(OC)c1 | x | x | x | x | x | n
Cc1nc2sc(C(c3ccco3)N3CCC(Cc4ccccc4)CC3)c(O)n2n1 (stereo unspecified) | n | n | n | n | n | 35µM
CN(C)C=Nc1ccc2nn(-c3ccccc3)nc2c1 | n | u | u | 13µM | n | n
N#CC(Cc1ccc(O)c(O)c1)C(=O)N1CCc2ccccc21 (stereo unspecified) | n | x | 20µM | n | n | x
CCc1nnc(N2C(=N)SCC2=O)s1 | n | n | n | n | n | 50µM
COc1ccccc1-c1cncnc1NCc1cnc(C)cn1 | x | n | x | n | x | 79µM
Cc1ccc(S(=O)(=O)Oc2cc(S(=O)(=O)O)cc3cc(S(=O)(=O)O)cc(N)c23)cc1 | x | x | x | n | x | x
Cc1cccc(NC(=S)NC2CCCCCC2)c1C | n | n | n | n | n | n
COCc1nnc(NC(=O)COc2ccc3c(c2)OCO3)s1 | x | n | x | x | x | 56µM
O=C1CCCC(O)=C1Sc1ccccc1C(=O)O | n | n | n | n | n | 56µM
O=C1NCCCC1C(=O)N1CCCCC1 (stereo unspecified) | n | n | n | n | n | n
COc1ccc(NC(=S)NNC(=S)Nc2cccc(C(F)(F)F)c2)cc1 | n | u | n | x | n | 20µM
COc1ccc2nc(SCC(=O)C(C)(C)C)[nH]c2c1 | n | n | n | x | n | 40µM
Cc1cc(C)n(-c2ccc([N+](=O)[O-])cc2-c2nn[nH]n2)n1 | n | n | n | n | n | 79.4µM
C[C@@H](C(=O)Nc1ccc2ccccc2c1)[C@@H]1C[C@@]1(C)[C@@H](NS(=O)(=O)c1ccc(-c2ccccc2)cc1)c1ccccc1 | n | x | u | n | x | n
Cc1ccc(C2NC(=O)c3sc(=S)n(-c4ccccc4)c3N2)cc1 (stereo unspecified) | n | n | n | n | n | 40µM
CN=C1NN=C(c2cc(C)n(-c3ccc(Cl)cc3)c2C)CS1 | n | n | u | n | n | 35.5µM
Cc1cccc(OCC(=O)NCC(=O)N/N=C/c2ccccc2)c1 | x | n | x | x | x | n
SMILES | Epigenetic derep | KAT2A inh | KDM4E inh | IMPase Li cell | NPSR antagonist | Sfp inh
COc1ccc(C2C=C3CNS(=O)(=O)C3CC2OC(=O)c2ccc(C(F)(F)F)cc2)cc1 (stereo unspecified) | x | x | x | x | x | n
Cc1nc(SCC(=O)Nc2ccccc2C(F)(F)F)c(C#N)c(C)c1CC(=O)c1ccc(Br)cc1 | n | n | n | 10µM | 10µM | n
COC(=O)N[C@@H](/C=C/c1ccccc1)C[N+](=O)[O-] | n | x | n | n | x | n
COc1ccc2[nH]cc(CCNc3ccnc(-c4ccccc4Cl)n3)c2c1 | x | n | x | n | x | n
CCC(C)NC(=O)c1cccc(OCc2c(C)noc2C)c1 (stereo unspecified) | n | n | n | n | n | n
NC(CCC(=O)NCS(=O)(=O)O)C(=O)O (stereo unspecified) | n | n | n | n | n | 50µM
O=C1CSC(c2cn(-c3ccccc3)nc2-c2cc3ccccc3o2)N1Cc1ccccc1 (stereo unspecified) | n | n | u | n | u | n
Cc1c(N=C2NN=C(c3ccc(Cl)cc3)CS2)c(=O)n(-c2ccccc2)n1C | n | n | n | n | n | 50µM
Cc1ccc(-c2[nH]ncc2CNCCc2cnn(-c3ccccc3)c2)cc1C | n | n | n | x | u | 79.4µM
Cc1nnc2c3ccccc3nc(Nc3ccccc3C(=O)O)n12 | n | n | x | x | x | x
O=C(Nc1cccc(O)c1)c1ccc(Br)cc1 | n | n | n | n | n | n
CC(C)(C)c1cc(/C=C(\C#N)C(N)=S)cc(C(C)(C)C)c1O | n | n | u | n | n | n
COc1ccc(O)c(/C=N/NC(=O)c2cc(=O)[nH]c3ccccc23)c1 | n | n | 7.08µM | x | n | n
CC(=O)SC1CC2=CC(=O)CC[C@]2(C)C2CC[C@@]3(C)C(CC[C@@]34CCC(=O)O4)C12 (stereo partly specified) | x | n | x | x | x | x
N#CC1=C2SCN(Cc3ccco3)CN2C(=O)CC1c1cccc2ccccc12 (stereo unspecified) | n | n | u | n | n[7.67 µM] | 1.4µM
CC(=O)N1N=C(c2ccc(C)cc2)CC1c1ccco1 (stereo unspecified) | n | n | n | n | n | n
c1ccc(-c2nc3ccccn3c2NC2CCCC2)nc1 | n | n | n | n | u | 10µM
COc1cc(C(=S)N2CCC(C)CC2)ccc1O | n | n | n | n | n | 44.7µM
CCOc1ccc2cc(S(=O)(=O)N3CCOCC3)ccc2c1 | n | n | u | u | n | n
Cc1[nH]n(-c2ccccc2)c(=S)c1C=NCCCN=Cc1c(C)[nH]n(-c2ccccc2)c1=S | n | 18µM | n | n | n | n
COc1cc([C@@H]2c3cc4c(cc3[C@@H](O)[C@H]3COC(=O)[C@H]23)OCO4)cc(OC)c1O[Si](C)(C)C(C)(C)C | u | n | n | x | 10µM | n
O=C(NCc1cccnc1)c1nn(-c2ccc(F)cc2)nc1CO | n | n | x | x | x | x
Cc1cc(NC(=O)Nc2ccc(N(C)C)cc2)c2cc(F)cc(F)c2n1 | n | n | u | n | x | u
COC(=O)[C@@H](NC(=O)N1CCc2nc(-c3ccccc3)c3c(c2C1)CO[C@@H](C)C3)C(C)C | x | x | n[11.4 µM] | n | x | n
Fc1ccc(Nc2ncncc2-c2ccoc2)cc1 | x | n | x | n | x | n
CCC1(c2ccccc2)NC(=O)NC1=O (stereo unspecified) | x | n | x | x | x | n
CCOCCCNC(=O)C1CCCN(Cc2nc(-c3ccc(CC)cc3)oc2C)C1 (stereo unspecified) | n | n | x | x | x | x
CCn1c(C(=O)N2CCCC(C(=O)N3CCN(c4cc(C)ccc4C)CC3)C2)cc2sccc21 (stereo unspecified) | n | n | x | x | x | x
CCN1CCN(Cc2c(O)ccc3oc(C)c(C(=O)Nc4cccc(C(F)(F)F)c4)c23)CC1 | n | n | x | x | x | x
COc1cc2ccc(=O)oc2c(O[C@@H]2O[C@H](CO)[C@@H](O)[C@H](O)[C@H]2O)c1O | x | 22µM | x | x | x | n

Bioassay records as filed in PubChem BioAssay.
